These results are taken from PubChem BioAssay AID489018 (Southern Research Specialized Biocontainment Screening …, 2010).

The structures appear in SMILES notation. Among all 2,300 compounds or so, about 350 (15%) were called active. Not all results are given here. Entries with a potency or affinity are not part of this list. Values without a mark were called inactive. The rule behind the calls is not given here.

This test can be described thus: HepG2 cell cytotoxicity, dose response, cytotoxicity control for non-replicating M. tuberculosis project (AID 489018).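 Note: HepG2 human liver cells; 100% = vehicle-treated cells and 0% = background signal.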 Conditions: series mostly up to 20 µM; viability: at the top concentration.
As to `CCOC(=O)c1cc(-c2csc(COc3ccc(Cl)cc3)n2)on1`, the viability (in general, a read-out of living cells in per cent, often relative to untreated cells) was 96.1%.
Next, `Cc1cccc(NC(=O)COC(=O)CCc2c[nH]c3ccccc23)c1C`: 109%; `CC(OC(=O)c1ccc2c(=O)n3c(nc2c1)CCCCC3)C(=O)Nc1ccc(Cl)cn1` (stereo not given): 97.6%.
Next, `C=CCn1c(NC(=O)c2ccccc2)nc2ccccc21`: 102% [at 5 µM]; `C/C(=N/NC(=O)c1ccncc1)C1=C(O)CC(C)(C)CC1=O`: 106% [at 5 µM]; `C=Cc1cccc(NC(=O)COc2ccccc2)c1`: 95.6%.
As to `Cc1ccc(NCCC(=O)c2cccs2)cc1Cl`, the “viability” value was 108%.
Turning to `CCOC(=O)COc1ccc2c(c1)c(C(=O)OCC)c(C)n2CC`, the “viability” value was 102%.
For the molecule `Cc1cc(C)c2nc(/N=C(\N)NC(=O)Nc3ccccc3)nc(C)c2c1`, the “viability” value is 95.2%.
Next, `NC(N)=Nc1nc(-c2ccccc2)c2ccccc2n1`: 102% [at 5 µM].
For `CCC(CC)c1nnc(NC(=O)c2ccc3ccccc3n2)s1`, the “viability” value was 80.1%.
For `Cc1ccc(NC(=O)CO/N=C/c2ccccc2C)c(C)c1` the value was 92.9%.
On to `CC(=O)CCC1CC(c2ccc(Cl)cc2)=NO1` (stereo not given), for which the “viability” value is 100%.
Next, `CCCCCCNC(=O)c1ccc(Br)o1`: 102%.
For `COc1cccc2cc(C(=O)NCc3ccc(F)cc3)c(=N)oc12` the value was 119%; for `O=[N+]([O-])c1cncc([N+](=O)[O-])c1Nc1ccccc1Cl`, 97.8% [at 5 µM]; for `Cc1cc(Br)ccc1OCC(=O)NNC(=O)c1cnccn1`, 111% [at 5 µM].
As for `Cc1ccc(C(=O)C=CNNC(=O)c2ccccc2)cc1`, the “viability” value is 98.9%.
For `CNC(=O)c1[nH]cnc1C(=O)Nc1ccc(Cl)cc1`, the “viability” value is 98.1%.
Next, `Cc1nc(C(=O)Nc2ccccc2)sc1C(=O)Nc1ccccc1`: 91%.
Next, `O=C(CN1CCOCC1)N/N=C/c1ccc(-c2ccc(Br)cc2)o1`: 96.8%; `CCOCC(=O)Nc1ccc(C)c(Cl)c1`: 99.3%.
Regarding `CCC(C)(C)NC(=O)c1ccc(Br)o1`, the “viability” value is 110%.
With `O=C(Nc1ccccc1)c1ccc(Br)o1`, the “viability” value is 110% [at 5 µM].
For `O=C(O)CCCCCN1C(=O)/C(=C\c2ccncc2)SC1=S`, the “viability” value is 90.8%.
With `CCn1c(-c2ccco2)nc2ccccc21`, the “viability” value was 101%.
Next, `COc1cccc(COC(=O)c2sc3nc4n(c(=O)c3c2C)CCC4)c1OC`: 106%; `Cc1cccc(NC(=O)c2ccc([N+](=O)[O-])s2)n1`: 79.6%.
Take `COc1ccc(NC(=O)c2cnc(SC)nc2)cc1`: the “viability” value is 87.5%.
For `Cc1ccccc1-n1sc2cc(F)ccc2c1=O` the value was 90.2%; for `O=C(Nc1ccn(Cc2ccccc2)n1)c1ccc(F)cc1`, 107% [at 5 µM]; for `CN(CCCCOc1ccc(F)cc1)Cc1ccccc1`, 102%.
Next, `O=C(CCN1C(=O)S/C(=C\c2ccc(F)cc2)C1=O)Nc1ccc(C(=O)O)c(O)c1`: 102%.
Next, `FC(F)(Cl)c1nnc2ccc(Cl)nn12`: 78%.
In the case of `Cn1c(SCc2c(F)cccc2Cl)nc2c(c1=O)SCC2`, the “viability” value was 92.9%.
For `O=C(Oc1ccccc1)c1cc2ccccc2o1` the value was 110% [at 5 µM]; for `COC(=O)c1ccc2c(c1O)C(=O)c1ccccc1C2=O`, 102% [at 5 µM].
Regarding `COc1ccc(-c2[nH]ncc2CN2CCCCCCC2)c(OC)c1`, the “viability” value was 97.7%.
In the case of `Cc1noc2ncnc(Sc3ccccc3Cl)c12`, the “viability” value is 111%.
As for `O=C(N/N=C/c1ccc(Br)s1)c1ccncc1`, the “viability” value is 90%.
`Cc1ccc(/C=N/NC(=O)c2ccncc2)s1`: the “viability” value is 107%.
`O=C(Nc1nccs1)c1ccc2ccccc2c1`: the “viability” value is 91.4%.
Take `CC(C)(C)c1ccc(-c2nc(C#N)c(NCCCn3ccnc3)o2)cc1`: the “viability” value was 101%.
For `O=[N+]([O-])c1ccc(Nc2ccccc2O)c2nonc12`, the “viability” value is 98.6%.
Next, `O=[N+]([O-])c1ccc(Nc2ccccc2)c2nonc12`: 109%; `C#CCSc1nnc(-c2ccc(C)cc2)o1`: 93.6%; `c1ccc(CNCCC(Cc2ccccc2)c2ccco2)cc1` (stereo not given): 76.4%.
Next, `O=C(Nc1ccc(Cl)cc1Cl)c1cccc(N2C(=O)C=CC2=O)c1`: 99.2%.
For `c1ccc2[nH]c(NC3=NCCC3)nc2c1` the value was 103%; for `Cc1cccc(OCCCCc2c(C)n[nH]c2C)c1`, 89.6%.
For the molecule `O=C(NC(=S)N1CCN(Cc2ccc3c(c2)OCO3)CC1)c1ccc(Cl)cc1`, the “viability” value was 83.1%.
With `C/C(=N\Nc1cccc2cccnc12)c1ccccn1`, the “viability” value was 82.3%.
Next, `O=C(N/N=C/c1ccccn1)c1ccccc1`: 87.5%.
As for `C/C(=N\Nc1ccc(Cl)cc1)c1ccccn1`, the “viability” value is 90.1%.
Take `COc1ccccc1/C=C/C=N/NC(=O)c1ccncc1`: the “viability” value was 96.1%.
In the case of `O=C(COc1ccc(Cl)cc1)NNC(=O)c1ccccn1`, the “viability” value was 105%.
Take `COc1cc(/C=N/NC(=O)c2ccccn2)ccc1OC(=O)c1cccs1`: the “viability” value was 92.5%.
Regarding `C/C(=N\NC(=O)CCCNc1ccc(C)cc1)c1ccccn1`, the “viability” value is 76.5% [at 5 µM].
For `COc1ccc(C(=O)Nc2ccccc2C(=O)N/N=C/c2ccco2)cc1` the value was 83%; for `COc1ccc(N2C(=O)C(F)(F)C2c2cccc(F)c2)cc1` (stereo not given), 93.6%.
For the molecule `Cc1ccc(-c2nnc(NC(=O)c3ccco3)o2)c(C)c1`, the “viability” value was 94.2%.
With `Cc1ccc(S(=O)(=O)/N=C(\CCl)N2CCOCC2)cc1`, the “viability” value was 100%.
As for `O=C(N/N=C/c1cccc2cccnc12)[C@H]1C[C@@H]1c1ccccc1`, the “viability” value is 92.1%.
Next, `CC(C)c1ccc(/C=N/NC(=O)c2ccccn2)cc1`: 96.6%; `O=C(CCc1c[nH]c2ccccc12)Nc1ncccc1O`: 99.2%.
Next, `O=C(Nc1ccc(Br)cc1)c1cc([N+](=O)[O-])cc([N+](=O)[O-])c1`: 96.6%.
For `Nc1ccccc1C#CC(=O)c1ccccc1` the value was 114%.
Regarding `COc1ccc(-c2cc(C(F)(F)F)nc(S(C)(=O)=O)n2)cc1`, the “viability” value is 119% [at 5 µM].
`CCOC(=O)c1ccsc1NC(=O)CCS(=O)(=O)c1ccccc1`: the “viability” value is 101% [at 5 µM].
Next, `COC(=O)COc1ccc(-c2ccccc2)cc1C=O`: 93.7%; `COc1ccc(OCCOC(=O)CCS(=O)(=O)c2ccc(C)cc2)cc1`: 107% [at 5 µM].
For `COc1ccc(C(=O)Cn2c(C)nc([N+](=O)[O-])c2Br)cc1` the value was 89.7%.
With `Cc1ccc2nc(/N=C(\N)NC(=O)NC3CCCCC3)nc(C)c2c1`, the “viability” value is 83.8%.
For `O=C(COc1ccccc1)NC1CCCCC1`, the “viability” value was 107%.
For `Cn1cccc1/C=N\NC(=O)C1COc2ccccc2O1` (stereo not given) the value was 89.8%; for `O=C(C/C=N\OCc1ccc([N+](=O)[O-])cc1)Nc1ccc(Cl)cc1`, 91.9%; for `O=C(NCC(c1cccs1)N1CCOCC1)c1cc([N+](=O)[O-])cc([N+](=O)[O-])c1` (stereo not given), 97.6%.
Next, `OC(CNCCc1ccc(C(F)(F)F)cc1)COc1ccc2ccccc2c1` (stereo not given): 96.9% [at 5 µM]; `OC(CNCCc1ccc(C(F)(F)F)cc1)COc1cccc2ccccc12` (stereo not given): 97.7% [at 5 µM]; `Cn1ccsc1=NC(=O)c1ccccc1F`: 103%.
